This excerpt belongs to a sample that is enriched for hits.
ALOX12 inh – blocks human arachidonate 12S-lipoxygenase | P18054 | purified 12hLO, xylenol orange hydroperoxide absorbance | Potency, µM (highest dose often 108 µM), inactives show at the highest dose activity change, negative = inhibition, usual class: inhibitors | actives 1.1% (n = 580,000) | AID 1671190; also: potency is read from the fitted curve at half-maximal effect
Target sequence (P18054 whole entry, looked up): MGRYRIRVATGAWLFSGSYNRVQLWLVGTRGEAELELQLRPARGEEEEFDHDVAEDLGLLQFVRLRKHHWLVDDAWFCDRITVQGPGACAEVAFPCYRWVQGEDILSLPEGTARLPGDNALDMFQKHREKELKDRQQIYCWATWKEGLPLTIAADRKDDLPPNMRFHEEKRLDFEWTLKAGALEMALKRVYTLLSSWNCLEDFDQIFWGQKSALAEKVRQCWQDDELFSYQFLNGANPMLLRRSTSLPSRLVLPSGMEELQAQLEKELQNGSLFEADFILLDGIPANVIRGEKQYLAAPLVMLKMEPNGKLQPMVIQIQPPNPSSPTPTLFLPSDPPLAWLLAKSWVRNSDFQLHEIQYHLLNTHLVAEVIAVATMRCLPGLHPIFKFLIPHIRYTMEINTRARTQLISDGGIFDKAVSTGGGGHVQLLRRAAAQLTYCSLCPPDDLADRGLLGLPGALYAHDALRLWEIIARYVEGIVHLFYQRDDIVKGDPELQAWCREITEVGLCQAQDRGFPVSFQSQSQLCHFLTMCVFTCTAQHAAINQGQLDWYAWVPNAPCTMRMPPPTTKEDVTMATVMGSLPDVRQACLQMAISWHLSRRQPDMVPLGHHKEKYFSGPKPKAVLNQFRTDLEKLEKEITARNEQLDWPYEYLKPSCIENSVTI
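Hydroperoxide product was detected by ferrous iron/xylenol orange as the 573 to 405 nm absorbance ratio. Arachidonic acid at 40 uM (final) was turned over for 30 min at room temperature by 150 nM human 12hLO, pH 7.0 Hepes buffer, after 15 min compound preincubation.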
HT1080 IDH1KD tx – toxicity to HT-1080 IDH1 knockdown cells (counter line) | HT-1080 IDH1 knockdown viability, ATP luminescence, 48 h | Potency, µM (doses to about 46.1 µM), without a hit: at the highest dose activity, negative = toxicity, hits mostly cytotoxic | actives 2% (n = 360,000);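 also: potency is read from the fitted curve at half-maximal effect; 0% = DMSO wells and -100% = cell-free medium wells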
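Cytotoxicity counter-line: IDH1KD HT-1080, 48 h, CellTiter-Glo. Curves classed by r2, magnitude and activity.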
IL1B secr inh – blocks inflammasome-driven IL-1 beta release; actives 4.7% (n = 360,000); activity change, % at 57.5 µM; THP-1 LPS/ATP IL-1B secretion, AlphaLISA, 16 h; active compounds read low; AID 743279; in the data active = activity change below about -50%; inconclusive = mostly about -30% to -49%
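THP-1 cells pretreated 1 hr with compounds (up to 57.5 uM final), then stimulated with LPS (250 ng/mL final) plus ATP (1.25 mM final); secreted IL-1B measured by AlphaLISA after 16 hr, decreased signal indicating inhibition.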
HT1080-NT tox – kills 2HG-producing HT-1080-NT fibrosarcoma cells; AID 686970; actives 1.6% (n = 360,000); Potency, µM (highest dose often 46.1 µM), inactives show at the top dose activity, negative = less viability, usual class: cytotoxic; HT-1080-NT fibrosarcoma viability, CellTiter-Glo ATP luminescence, 48 h;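 also: NT is the 2HG producing partner of a matched IDH1 knockdown line; potency is read from the fitted curve at half-maximal effect; 0% = DMSO-treated cells and -100% = media-only wells without cells; nearly all actives have a fitted effect of over 55% in size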
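Compounds were tested in concentration-response format on HT-1080-NT cells for 48 hours at 37 degrees C. Cell viability came from CellTiter-Glo luminescence; curves were classified by r2, response magnitude and activity.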
TDP1 cell noCPT – qHTS for Inhibitors of human tyrosyl-DNA phosphodiesterase 1 (TDP1): qHTS in cells in absence of CPT; DT40 Tdp1-/- hTDP1 cells, no CPT, ATP luminescence, 48 h; Potency, µM (top dose mostly 46.2 µM), without a hit: top-dose activity change, negative = growth inhibition, actives largely listed as inhibitors; actives 15% (n = 420,000); also: potency is read from the fitted curve at half-maximal effect; nearly all actives have a fitted effect of over 55% in size
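Camptothecin absent (DMSO only). Human TDP1-complemented DT40 knockout cells, 400 cells/well, 37 °C for minimum 48 hr; ATP measured via CellTiter-Glo, 30 min dark incubation, luminescence.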
DT40 TDP1 CPT – growth inhibition of DT40 Tdp1-/-;hTDP1 cells with camptothecin (screen for TDP1 inhibitors); chicken DT40 Tdp1-/-;hTDP1 cells + 20 nM CPT, ATP luminescence, 48 h; Potency, µM (series often up to 46.2 µM), for the others: at the top dose activity change, negative = growth inhibition, actives largely listed as inhibitors; actives 12% (n = 420,000); also: potency is read from the fitted curve at half-maximal effect; nearly all actives have a fitted effect of over 55% in size
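Chicken DT40 Tdp1-/- cells complemented with human TDP1, 400 cells/well, exposed to compounds plus 20 nM camptothecin for at least 48 h at 37 C; viability read as ATP content by CellTiter-Glo luminescence.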
* = called active by the depositor; ? = inconclusive; nt = no result given; ! = a repeat was not active; [ ] = another dose, or the depositor's remark. Unless noted, calls follow the shape of the dose curve; as a rule, active = well fitted curve in the direction sought with a large enough effect; inconclusive = small, poorly fitted or top-dose-only effect, or another doubt; inactive = no such curve, though single readings can be large; an effect the other way counts as inactive or inconclusive. Unless noted, % is scaled to controls: 0 for no effect and ±100 for the full control effect.

SMILES	ALOX12 inh	HT1080 IDH1KD tx	IL1B secr inh	HT1080-NT tox	TDP1 cell noCPT	DT40 TDP1 CPT
Cn1nc(C2CCCCC2)cc1[C@H]1CN2CC[C@H]1C[C@@H]2CNC(=O)NCc1ccccc1	19%	nt	nt	nt	nt	nt
CC(=O)Nc1cc(-c2cccc(C(=O)N(C)C)c2)cn2c(-c3cccc(C(F)(F)F)c3)cnc12	-10%	-29%	-20	?	16µM*	18µM*
COc1ccccc1N1CCN(C(=O)[C@H]2CN3CCC2C[C@@H]3Cn2cc(C(C)(C)O)nn2)CC1 (some centres not stated)	17%	nt	nt	nt	nt	nt
Cc1ccsc1CNCCc1ccccc1F	14%	12%	-28	7%	4%	3%
CCC(C)C1NC(=O)C(C(C)=O)=C1O (configuration not stated)	-16%	1%	26	21%	?	16µM*
COC(=O)C[C@@](O)(CCC(C)(C)O)C(=O)O[C@@H]1C(OC)=C[C@]23CCCN2CCc2cc4c(cc2[C@@H]13)OCO4	14%[57.4 µM]	nt	nt	nt	nt	nt
Cc1cccc2sc(NC(=O)c3cccn(Cc4ccccc4)c3=O)nc12	?	nt	nt	nt	13µM*	?
CC(C)c1ccc(N2C(=O)NC(=O)/C(=C/C=C/c3ccco3)C2=O)cc1	45µM*	?	?	21%	4.6µM*	5.2µM*
Cc1cccc(-n2c(/C=C/c3ccco3)nc3ccccc3c2=O)c1	25µM*	nt	nt	nt	nt	nt
O=c1c2ccccc2nc(/C=C/c2ccc(O)c(O)c2)n1-c1ccccc1	11%	-21%	-16	-19%	26µM*	?
Cc1cc(C(=O)N2CCC3(CC2)NCc2ccccc2-n2ccnc23)nn1C	28%	nt	nt	nt	nt	nt
CC(C)CC(NC(=O)CCCNC(=O)CCC(=O)OC1O[C@H]2OC3(C)CC[C@H]4[C@H](C)CCC(C1C)C24OO3)C(=O)O (some centres not stated)	-3%	18µM*	-5	23µM*	0.18µM*	0.21µM*
O=C(c1cccs1)C1CCCN(Cc2nc(-c3ccccn3)no2)C1 (configuration not stated)	52%	nt	nt	nt	nt	nt
O=[N+]([O-])/C=C\c1ccc2c(c1)OCO2	11µM*	nt	nt	nt	nt	nt
CN1C2CCC1/C(=C/c1ccccn1)C(=O)/C2=C\c1ccccn1	17%	0.82µM*	-101*	1.2µM*	0.65µM*	0.52µM*
Cc1ccc2c(c1Cl)NC(C(=O)O)C1CC(Sc3ccccc3[N+](=O)[O-])C(Cl)C21 (configuration not stated)	nt	-17%	18	-19%	3%	-21%
CC(=O)OC1CCC2(C)C(CCC3C2CC(=O)C2(C)C3CC(N3CC3)C2C(C)=O)C1 (configuration not stated)	22%	-18%	-72*	-5%	13µM*	7.3µM*
O=C(c1ccc(C(F)(F)F)cc1)N1CCN(Cc2ccccc2)CC1	12%	nt	nt	nt	nt	nt
CN(C)CCN(C)CCc1ccc(Cl)c(Cl)c1	?	nt	nt	nt	21µM*	16µM*
O=C1NC(=O)N(c2ccccc2)C(=O)/C1=C\C=C\c1ccccc1	25µM*	5.2µM*	-98*	?	2.6µM*	2.1µM*
O=C(NC[C@H]1C[C@@H]2CCN1C[C@@H]2CN1CCCC1)c1ccccc1	11%[176 µM]	nt	nt	nt	nt	nt
O=C1NCCCCCCN(Cc2ccncc2)[C@@H]2CN(C(=O)COc3ccccc3)CC[C@@H]12	86%	nt	nt	nt	nt	nt
Cc1ccc(C(=O)N2[C@H]3CC[C@@H]2c2cnc(C)nc2C3)c(C)c1	20%	nt	nt	nt	nt	nt
COc1ccc(CC2c3cc(OC)c(OC)cc3CCN2C)cc1OC (configuration not stated)	12%	-5%	-15	-4%	23µM*!	18µM*!
Fc1ccc(CCNCc2ccc(Cl)c(Cl)c2)cc1	?	?	-53*	?	-26%	?
SMILES	ALOX12 inh	HT1080 IDH1KD tx	IL1B secr inh	HT1080-NT tox	TDP1 cell noCPT	DT40 TDP1 CPT
O=[N+]([O-])c1ccc(Cl)c(Cl)c1Cl	1%	1%	-19	0%	-3%	3%
CCOP(=O)(C#Cc1ccccc1)C(O)c1ccc(Br)cc1 (configuration not stated)	292%	-1%	-19	-7%	?	?
Cn1nc(-c2ccc3ccccc3c2)cc1[C@H]1CN2CC[C@H]1C[C@@H]2CNS(=O)(=O)c1ccccc1	42%	nt	nt	nt	nt	nt
C#C[C@]1(O)CC[C@H]2[C@@H]3CCC4=CC(=O)CC[C@]4(C)[C@H]3CC[C@@]21C	-11%	2%	3	20%	-11%	-23%
Cc1noc(-c2ccc(N3CC4CC(C3)c3cccc(=O)n3C4)nc2)n1 (configuration not stated)	4%	nt	nt	nt	nt	nt
COc1cc(OC)c(OC)cc1CNCCc1ccc(F)cc1	?	-3%	-12	-4%	12µM*	?
Cc1ccccc1-n1c(/C=C/c2ccc(O)cc2)nc2ccccc2c1=O	?	nt	nt	nt	5.8µM*	9.2µM*
C=CCON=C(C[C@H]1O[C@@H]2O[C@]3(C)CC[C@@H]4[C@H](C)CC[C@@H]([C@H]1C)[C@@]24OO3)[C@H]1O[C@@H]2O[C@]3(C)CC[C@H]4[C@H](C)CC[C@@H]([C@@H]1C)[C@@]24OO3	-30%[57.4 µM]	nt	nt	nt	nt	nt
COCCNC(=O)[C@H]1CN2CC[C@H]1C[C@@H]2Cn1cc(CC2CCCCC2)nn1	2%[176 µM]	nt	nt	nt	nt	nt
COc1ccc(-c2ccc3c(c2)CN(CC(C)C)Cc2cnnn2-3)cc1	-20%	-6%	?	1%	?	16µM*
Cc1cc(-c2ccccc2)cc(C)[n+]1Cc1ccccc1	1%	-26%	-2	-1%	1.6µM*	1.5µM*
N#Cc1ccccc1NC(=O)c1cccn(Cc2ccccc2)c1=O	-22%	nt	nt	nt	15µM*	18µM*
CN(c1ccccc1)S(=O)(=O)c1cccc(C(=O)N2CCN(c3ccccn3)CC2)c1	1%	0%	-12	-6%	16µM*	18µM*
C#C[C@H]1CN2CC[C@H]1C[C@@H]2CNCc1ccc(N(C)C)cc1	53%[176 µM]	nt	nt	nt	nt	nt
c1ccc(-c2ccncc2)cc1	2%	0%	-9	?	-1%	7%
CCCNC1CCc2ccccc2C1 (configuration not stated)	72%	nt	nt	nt	nt	nt
Cc1ccnn1CC(=O)N1C[C@@H](c2ccc3c(c2)OCO3)[C@@H]2[C@H]1C1CCN2CC1	10%	nt	nt	nt	nt	nt
CC(C)NC(=O)NC[C@H]1C[C@@H]2CCN1C[C@@H]2CN1CCSCC1	74%[176 µM]	nt	nt	nt	nt	nt

Screening results from PubChem BioAssay.
